Reference: PubChem BioAssay AID862 (The Scripps Research Institute Molecular Screening Center, 2007)
The whole screen tested about 190,000 compounds, of which about 1,700 (0.89%) were called active.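 The calls were made as follows: active = inhibition above the mean inhibition across all screened compounds plus 3 SD (cut at about 44% in these data); inactive = the rest.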 Many of the other results were omitted from the sample, so actives are more common in it than they were.

Test: IL-6 driven STAT3 reporter inhibitors, primary screen, U3A cells, luciferase, luminescence, MLSCN library (AID 862);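 also: 0% = DMSO only wells and 100% = 100 µM nifuroxazide control wells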
Conditions: IL-6 STAT3-luciferase reporter, at 5.5 µM, hits give high values, host cell line lacks STAT1

| Structure (SMILES) | inhibition |
| --- | --- |
| COc1ccc(/C=C/C(=O)OCC(=O)NCc2cccs2)cc1OC | -9.7% (inactive) |
| CCOC(=O)CNC(=O)CSc1ccc2nnc(-c3cccnc3)n2n1 | -10.3% (inactive) |
| Cc1ccc(-c2nc3ccccc3[nH]2)cc1N | -19.1% (inactive) |
| N=c1n(CCc2ccccc2)c2ccccc2n1Cc1ccccc1F | 0.2% (inactive) |
| Cc1cccc(NC(=S)NC23CN4CN(CN(C4)C2)C3)c1 | 4.5% (inactive) |
| Cc1ccccc1-n1nc(SCC(=O)O)sc1=S | 3.4% (inactive) |
| Cc1ccc(S(=O)(=O)N(C)C)cc1NC(=O)COC(=O)c1c(C)noc1C | 6.4% (inactive) |
| Nc1ncc(-c2cc3ccccc3oc2=O)s1 | 14.8% (inactive) |
| CCc1cc2c(SCC(=O)Nc3ncc(Cl)c(C)c3Cl)ncnc2s1 | -5.3% (inactive) |
| CCCN(CC(=O)Nc1ccc(C(N)=O)cc1)CC(=O)Nc1ccccc1C | 3.9% (inactive) |
| CCSc1nnc(NC(=O)c2ccc(C)cc2)s1 | 60.6% (active) |
| O=C(CC(=O)Nc1ccc(Cl)c(Cl)c1)N/N=C/c1ccc(O)cc1 | -5% (inactive) |
| Cc1ccc(CCCOC(=O)C[N+]2(C)CCCC2)cc1 | -9.5% (inactive) |
| COc1ccc(-c2csc(Nc3ccccn3)n2)cc1 | 51.5% (active) |
| COc1ccc(Cn2c(=O)sc3ccccc32)cc1OC | 51.6% (active) |
| CCOc1ccc(Br)cc1CSC(=N)N | 34.7% (inactive) |
| O=C(COC(=O)CCc1ccc(S(=O)(=O)N2CCOCC2)cc1)Nc1cccc(Cl)c1 | -7.6% (inactive) |
| c1ccc(Nc2nc(N3CCOCC3)c3ccccc3n2)cc1 | 22% (inactive) |
| O=S(=O)(Nc1ccccn1)c1ccc(Oc2ccccc2)cc1 | -1.5% (inactive) |
| CC(C)(CNC(=O)c1ccc(Cl)c(S(=O)(=O)N2CCc3ccccc3C2)c1)N1CCOCC1 | 49.5% (active) |
| c1ccc2[nH]c(-c3nc4ccccc4[nH]3)nc2c1 | 44.2% (active) |
| CC(C)N(C(=O)CSc1nc(COc2ccccc2)nc2ccccc12)C(C)C | 10.8% (inactive) |
| O=C(N/N=C/c1ccccc1O)/C(=C/c1ccccc1)CCO | 3.8% (inactive) |
| CCOc1ncccc1C(=O)OCc1cn2cc(Cl)ccc2n1 | 12.3% (inactive) |
| O=C(O)CSCC(=O)Nc1ccc(C(F)(F)F)cc1 | 6.5% (inactive) |
| N/C(=N\OC(=O)c1ccc2c(c1)OCO2)c1ccc(Br)cc1 | 9.8% (inactive) |
| Cc1ccc(-c2cn3cc([N+](=O)[O-])ccc3n2)cc1 | 86.6% (active) |
| Cc1ccc(Cl)cc1NC(=O)C1CCN(S(C)(=O)=O)CC1 | -0.1% (inactive) |
| CCC(=O)OCCNc1nc(-c2ccccc2)nc2ccccc12 | 1.5% (inactive) |
| COc1nc(-c2ccc(Cl)cc2)ccc1-c1noc(-c2cccs2)n1 | -4.2% (inactive) |
